# Screening data deposited in PubChem BioAssay by National Center for Advancing Translational Sciences (NCATS).
# HT1080NT lethal = kills 2HG-producing HT-1080-NT fibrosarcoma cells; HT-1080-NT fibrosarcoma viability, CellTiter-Glo ATP luminescence, 48 h; Potency, µM (titrated, usually from 46.1 µM), without a hit: top-dose activity, negative = less viability, actives largely listed as cytotoxic; 1.6% of 360,000 active; AID 686970;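 also: NT is the 2HG producing partner of a matched IDH1 knockdown line; potency is read from the fitted curve at half-maximal effect; 0% = DMSO-treated cells and -100% = media-only wells without cells; nearly all actives have a fitted effect of over 55% in size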
#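 HT-1080-NT; 750 cells/well; 5% FBS RPMI; 48 h compound, 37 degrees C; CellTiter-Glo luminescence; curve fitting and curve-class assignment.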
# IL1B secr inh = blocks inflammasome-driven IL-1 beta release; activity change, % at 57.5 µM; 4.7% of 360,000 active; THP-1 LPS/ATP IL-1B secretion, AlphaLISA, 16 h; hits give low values; in the data active = activity change below about -50%; inconclusive = mostly about -30% to -49%
#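 Secreted IL-1B measured by AlphaLISA bead assay after 16 h compound exposure of THP-1 cells; compounds (final up to 57.5 uM) added 1 h before LPS (250 ng/mL) and ATP (1.25 mM) stimulation; lower signal means less secretion.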
# TDP1 cell CPT = growth inhibition of DT40 Tdp1-/-;hTDP1 cells with camptothecin (screen for TDP1 inhibitors); chicken DT40 Tdp1-/-;hTDP1 cells + 20 nM CPT, ATP luminescence, 48 h; AID 686979; Potency, µM (doses to about 46.2 µM), without a hit: at the top dose activity change, negative = growth inhibition, usual class: inhibitors; 12% of 420,000 active; also: potency is read from the fitted curve at half-maximal effect; nearly all actives have a fitted effect of over 55% in size
#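 Chicken DT40 Tdp1-/- cells stably complemented with human TDP1 were seeded at 400 cells/well in medium containing 20 nM camptothecin, exposed to pin-transferred compounds, and grown at 37 °C for at least 48 hr. Viability was read as ATP luminescence.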
# HT1080 IDH1KD tx = HT-1080 IDH1 knockdown cell toxicity (counter line); HT-1080 IDH1 knockdown viability, ATP luminescence, 48 h; Potency, µM (series often up to 46.1 µM), for the others: at the highest dose activity, negative = toxicity, usual class: cytotoxic; 2% of 360,000 active; AID 686971;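 also: potency is read from the fitted curve at half-maximal effect; 0% = DMSO wells and -100% = cell-free medium wells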
#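 Viability of IDH1-knockdown HT-1080 fibrosarcoma cells was assessed by CellTiter-Glo after 48 h at 37 °C with titrated compound; concentration-effect curves were classified by fit quality and response size.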
# DT40 TDP1 no CPT = qHTS for Inhibitors of human tyrosyl-DNA phosphodiesterase 1 (TDP1): qHTS in cells in absence of CPT; DT40 Tdp1-/- hTDP1 cells, no CPT, ATP luminescence, 48 h; Potency, µM (top dose mostly 46.2 µM), without a hit: at the highest dose activity change, negative = growth inhibition, most hits filed as inhibitors; 15% of 420,000 active; AID 686978, 2013; also: potency is read from the fitted curve at half-maximal effect; nearly all actives have a fitted effect of over 55% in size
#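 Growth kinetics read by CellTiter-Glo luminescence after ≥48 hr at 37 °C. Cells: DT40 Tdp1-/- stably carrying human TDP1, 400 per well, compound exposure in the absence of CPT (DMSO vehicle).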
# ALOX12 inh = blocks human arachidonate 12S-lipoxygenase; purified 12hLO, xylenol orange hydroperoxide absorbance; Potency, µM (titrated, usually from 108 µM), without a hit: top-dose activity change, negative = inhibition, hits mostly inhibitors; AID 1671190; 1.1% of 580,000 active; also: potency is read from the fitted curve at half-maximal effect
# Target sequence (P18054 whole entry, looked up): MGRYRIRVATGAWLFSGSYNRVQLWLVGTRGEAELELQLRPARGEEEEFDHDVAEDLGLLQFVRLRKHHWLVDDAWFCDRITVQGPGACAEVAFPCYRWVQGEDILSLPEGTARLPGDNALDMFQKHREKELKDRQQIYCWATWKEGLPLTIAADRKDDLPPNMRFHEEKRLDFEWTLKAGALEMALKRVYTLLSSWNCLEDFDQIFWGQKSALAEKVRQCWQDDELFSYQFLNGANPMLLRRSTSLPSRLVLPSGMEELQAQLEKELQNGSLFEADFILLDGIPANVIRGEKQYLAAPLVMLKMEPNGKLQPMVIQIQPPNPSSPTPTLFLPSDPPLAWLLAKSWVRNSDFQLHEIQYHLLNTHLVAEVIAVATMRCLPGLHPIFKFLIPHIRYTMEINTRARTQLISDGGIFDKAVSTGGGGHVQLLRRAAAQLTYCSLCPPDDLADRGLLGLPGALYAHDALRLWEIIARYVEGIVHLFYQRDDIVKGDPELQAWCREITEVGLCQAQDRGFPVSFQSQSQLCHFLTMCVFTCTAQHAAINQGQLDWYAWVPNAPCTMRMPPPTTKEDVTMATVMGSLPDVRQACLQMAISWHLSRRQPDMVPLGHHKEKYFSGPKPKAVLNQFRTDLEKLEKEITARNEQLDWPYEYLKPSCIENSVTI
#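 Purified human 12hLO (150 nM final) in 25 mM Hepes, 0.01% Triton X-100, pH 7.0 was preincubated 15 min at room temperature with compound. Then 40 uM arachidonic acid was added, 30 min. Hydroperoxide was read by Fe-XO absorbance ratio 573/405 nm.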
# Numbers without * were called inactive; ? = inconclusive; . = not tested or not shown; [ ] = dose if it differs, or a comment. The full list was thinned out, with hits kept by preference. Unless noted, calls follow the shape of the dose curve; as a rule, active = well fitted curve in the direction sought with a large enough effect; inconclusive = small, poorly fitted or top-dose-only effect, or another doubt; inactive = no such curve, though single readings can be large; an effect the other way counts as inactive or inconclusive. Unless noted, % is scaled to controls: 0 for no effect and ±100 for the full control effect.
SMILES,HT1080NT lethal,IL1B secr inh,TDP1 cell CPT,HT1080 IDH1KD tx,DT40 TDP1 no CPT,ALOX12 inh
O=C(CCC[C@@H]1[C@H]2CCCN3CCC[C@@H](CN1C(=O)CCc1ccccc1)[C@@H]23)N1CCOCC1,.,.,.,.,.,32%
COc1ccc2c(c1)c(C(O)CN1CCN(Cc3ccc4c(c3)OCO4)CC1)c(C)n2C (stereo unspecified),-27%,-15,?,-29%,23µM*,-26%
CCOC(=O)c1cc(NS(=O)(=O)c2ccc3ccccc3c2)cc(C(=O)OCC)c1,.,.,.,.,.,0%
O=S(=O)(c1cccc(Cl)c1Cl)N1CCN(c2nnnn2-c2ccccc2)CC1,.,.,.,.,.,1%
COc1cc(OC)c(NC(=O)Nc2nnc(N(C)C3CCCCC3)s2)cc1Cl,.,.,21µM*,.,8.2µM*,?
CCc1ccc(Sc2cc(C(=O)NCc3ccccc3OC)c3ccccc3n2)cc1,.,.,21µM*,.,18µM*,-14%
Clc1cccc(Nc2c3c(nc4ncnn24)CCC3)c1,-2%,32,?,?,?,14%
COc1ccc2cc3cc(C(=O)N4CCN(Cc5ccc6c(c5)OCO6)CC4)oc3nc2c1,-28%,-65*,?,?,?,-24%
CCOc1ccc(C(C(=O)NC2CCCCC2)N(C(=O)c2cnccn2)c2cccs2)cc1 (stereo unspecified),.,.,.,.,.,-12%
COc1cccc(NC(=O)CCC2CCN(C(=O)Cc3cccc(F)c3)CC2)c1,-11%,2,?,-19%,15µM*,0%
O=C(CN1C(=O)CNC1=O)N1CCCN(C(=O)c2ccoc2)CC1,.,.,.,.,.,19%
CCNC(=O)COC(=O)c1ccc(NS(=O)(=O)c2ccc3c(c2)OCCO3)cc1,1%,0,1%,4%,-16%,-10%
COc1ccccc1-n1cc(-c2ccc(Br)cc2)[nH]c1=S,-1%,4,16µM*,-28%,13µM*,?
CCCN1CCCC12Cc1ccccc1CN([S+](=O)([O-])c1ccccc1)C2 (stereo unspecified),.,.,.,.,.,6%[6.33 µM]
COc1cccc(Cn2c3ccc(NC(=O)Cc4cc(OC)ccc4OC)cc3c(=O)n2C)c1,?,-78*,12µM*,?,21µM*,8%
Cc1nnc(NCc2ccco2)c2ccccc12,0%,-6,-17%,0%,-16%,-2%
CCC(C)C(=O)Nc1cc(OC)c(OC)cc1C(=O)O (stereo unspecified),21%,27,7%,20%,-2%,?
O=C(Cn1cc[n+](Cc2ccccc2)c1)c1ccc([N+](=O)[O-])cc1,?,-72*,3.7µM*,-2%,2.6µM*,-1%
CCc1ccc(NC(=O)COC(=O)/C=C/c2ccco2)cc1,3%,34,?,-2%,?,?
CN1CCN(c2oc(COc3ccc(Cl)cc3Cl)nc2C#N)CC1,.,.,.,.,.,-11%
Nc1cc2c(cc1Br)-c1ccccc1C2=NO,3%,-105*,26µM*,-31%,?,-5%
Cc1cc(OCC(=O)N(C)C2CCCCC2)cc(C)c1Cl,18%,0,?,9%,21µM*,-14%
COc1ccccc1NC(=O)COc1ccc(-c2nn(C)c(=O)c3ccccc23)cc1,-28%,-8,13µM*,-26%,7.3µM*,-6%
O=C(CN1CCCC1)N1CCCc2c1c(=O)oc1ccc(OCc3ccccc3)cc21,?,-8,?,?,?,-9%
COc1cccc(OCc2nc3ncc(Br)cc3[nH]2)c1,2.2µM*,60,4.1µM*,?,2.9µM*,-7%
SMILES,HT1080NT lethal,IL1B secr inh,TDP1 cell CPT,HT1080 IDH1KD tx,DT40 TDP1 no CPT,ALOX12 inh
NC(=O)CSc1ncnc2c1nnn2Cc1ccc(F)cc1,-15%,-96*,2%,?,?,2%
COc1cc(Cl)ccc1OC1(C)CCN(Cc2ccccc2OC(F)F)C1 (stereo unspecified),-15%,-5,21µM*,-17%,21µM*,-9%
CC1(C(=O)OCC(=O)NCCNC(=O)COC(=O)C2(C)CC2(Cl)Cl)CC1(Cl)Cl (stereo unspecified),-2%,4,?,-7%,16µM*,0%
CN(CCC(=O)NC(=O)NCc1ccccc1)Cc1ccccc1,.,.,.,.,.,5%
Cc1ccc(NC(=S)Nc2ccc3nc(-c4ccccn4)c(-c4ccccn4)nc3c2)cc1C,5%,-9,26µM*,15%,?,.
O=c1nc(/C=C/c2ccccc2C(F)(F)F)cc(C(F)(F)F)[nH]1,1%,-14,-11%,-1%,-16%,?
O=C(CSc1ncc(CO)n1Cc1ccccc1)Nc1nc2ccccc2s1,.,.,21µM*,.,16µM*,-7%
CCc1cccc(NC(=O)CCc2nc3sc4c(c3c(=O)[nH]2)CCCC4)c1,18%,18,8.2µM*,7%,10µM*,?
CC1=C[C@@H](CNC(=O)c2cncnc2)[C@H](C(C)C)C[C@H]1Cc1nnc(-c2ccncc2)o1,.,.,.,.,.,-7%[176 µM]
NC(=O)c1cc(S(=O)(=O)Nc2ccccc2)cs1,16%,-5,1%,9%,-15%,-13%
CCC(=O)N1CCCN(S(=O)(=O)c2ccc(C)cc2)C1c1ccc(OC)cc1 (stereo unspecified),4%,16,-9%,5%,15µM*,-25%
COc1ccc(C(=O)c2sc(Nc3ccccc3)c(C(N)=O)c2N)cc1,.,.,.,.,.,16µM*
O=C1S/C(=C/c2ccc(N3CCOCC3)o2)C(=O)N1Cc1c(F)cccc1Cl,-12%,0,?,-19%,-28%,28µM*
